Screening data (PubChem)
Shown is part of a subset that was picked to be rich in hits.
CHX counter: counter-screen hit for Shiga toxin inhibitors, cycloheximide | cell reporter, cycloheximide protein synthesis inhibition counterscreen | max response, % | hit rate 12% among 300,000 | AID 2314; in the data active means max response mostly above about 13%, no sharp cut-off; inactive means mostly below about 14%; further: read at 38.3 µM for the half of the compounds with a filed dose; 0% is about no effect
Giardia FBPA inh: blocks Giardia fructose-bisphosphate aldolase activity; purified Giardia FBPA; Potency, µM (titrated, usually from 59.6 µM), inactives show top-dose activity, negative = inhibition, usual class: inhibitors; hit rate 0.71% among 290,000; AID 2451; further: potency means the concentration at half of the fitted maximal effect; on the % scale 0 is the no-effect control and ±100 the full control effect; nearly all actives have a fitted effect of over 55% in size
Target sequence (A8B2U2 whole entry, looked up): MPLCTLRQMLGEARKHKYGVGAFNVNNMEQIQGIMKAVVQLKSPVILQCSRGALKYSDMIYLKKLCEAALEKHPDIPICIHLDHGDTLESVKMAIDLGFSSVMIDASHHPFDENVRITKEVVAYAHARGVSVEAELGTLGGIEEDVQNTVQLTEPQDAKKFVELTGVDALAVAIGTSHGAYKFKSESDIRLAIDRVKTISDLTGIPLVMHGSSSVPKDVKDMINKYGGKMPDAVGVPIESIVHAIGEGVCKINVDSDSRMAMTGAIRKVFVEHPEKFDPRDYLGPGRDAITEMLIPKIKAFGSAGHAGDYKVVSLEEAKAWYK
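Giardia FBPA (40 nM reagent) was preincubated 10 min at RT with compound (up to 57.5 uM final), then substrate plus GAPDH/TPI/NAD/arsenate coupling system with diaphorase/resazurin was added; resorufin fluorescence (525/598 nm) was read after 20 min.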
LmPK inhibitor: inhibitors of Leishmania mexicana pyruvate kinase | Potency, µM (highest dose often 57.5 µM), inactives show at the highest dose activity change, negative = inhibition, hits mostly inhibitors | hit rate 0.37% among 290,000 | purified LmPK, Kinase-Glo ATP luminescence, 1 h | Q27686; further: potency means the concentration at half of the fitted maximal effect; on the % scale 0 is the no-effect control and ±100 the full control effect
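ATP generated from ADP (0.1 mM) and PEP (0.5 mM) by 0.1 nM LmPK over 1 h at room temperature (pH 7.2 imidazole buffer) was detected by coupled luciferase luminescence. Values were normalized to uninhibited and no-enzyme wells.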
Tb PYK inh: blocks Trypanosoma brucei pyruvate kinase | Q57TT1 | TbPYK enzyme, Kinase-Glo Plus ATP luminescence, 45 min | Potency, µM (series often up to 76.8 µM), without a hit: top-dose activity, negative = inhibition, most hits filed as inhibitors | hit rate 0.12% among 410,000; further: potency means the concentration at half of the fitted maximal effect; on the % scale 0 is the no-effect control and ±100 the full control effect; nearly all actives have a fitted effect of over 50% in size
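Readout: single end-point luminescence (Kinase-Glo Plus, 10 min). Reaction conditions were TbPYK/substrate plus 130 uM ADP, 45 min at RT, pH 7.2 TEA buffer. No-enzyme wells served as controls, and data were normalized before concentration-response fitting.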
Shiga inhibitor: blocks Shiga toxin action in Vero cells; AID 2315; inhibition, % at 38.7 µM; hit rate 9.2% among 290,000; Vero cells, Shiga toxin protein synthesis inhibition reporter; in the data active means inhibition mostly above about 28%, no sharp cut-off; inactive means mostly below about 43%; further: 0% is about no effect
Sm TGR block: blocks Schistosoma mansoni thioredoxin glutathione reductase. Potency, µM (highest dose often 114 µM), for the others: at the highest dose activity change, negative = inhibition, usual class: inhibitors. purified TGR, DTNB reduction, TNB absorbance 405 nm. Q962Y6. hit rate 3% among 360,000; further: potency means the concentration at half of the fitted maximal effect; on the % scale 0 is the no-effect control and ±100 the full control effect; nearly all actives have a fitted effect of over 60% in size
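Kinetic colorimetric format: TGR-catalysed, NADPH-driven DTNB reduction monitored via TNB absorbance. Enzyme dispensed at 20 nM; compound exposure 15 min at room temperature before reaction start.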
Numbers without * were called inactive; ? = inconclusive; . = no result shown; [ ] = dose if it differs, or a comment. Unless noted, the call rests on the fitted dose curve; in most records, active means well fitted curve in the direction sought with a large enough effect; inconclusive means small, poorly fitted or top-dose-only effect, or another doubt; inactive means no such curve, though single readings can be large; an effect the other way counts as inactive or inconclusive.

SMILES	CHX counter	Giardia FBPA inh	LmPK inhibitor	Tb PYK inh	Shiga inhibitor	Sm TGR block
Cc1ccc(/C=C2\OC(=O)c3ccccc32)cc1	53*	-1%	-11%	-2%	107*	-1%
N/C(CS(=O)(=O)c1ccccn1)=N\OC(=O)c1ccccc1Cl	40*	-9%	1%	1%	57*	40µM*
O=c1[nH]c2cc3c(cc2cc1C(c1nnnn1Cc1ccccc1)N1CCCCCC1)OCCO3 (configuration not stated)	-4	-16%	16%	4%	-14	?
Cc1cccc(OCC(=O)N2CCC(c3ccccc3)C2)c1 (configuration not stated)	30*	-1%	-1%	-3%	79*	-3%
CC(=O)c1ccc(Oc2ncnc3sccc23)cc1	48*	2%	0%	-1%	80*	2%
O=C(CCC(=O)c1cccs1)OCC(=O)c1ccccc1	.	.	.	3%	.	.
O=C(OCC(=O)N1CCCC1)c1cccc(Br)c1	20*	1%	3%	-2%	54*	-4%
CN(C)c1ncc(S(=O)(=O)c2ccc(Cl)cc2)c(-c2ccccc2)n1	-3	-3%	-1%	-5%	17	13%
COc1ccc(C(C)=O)cc1COC(=O)c1ccc(N)c([N+](=O)[O-])c1	-1	1%	6%	-1%	-5	8.9µM*
C=CC#CC[N+]1(CC#Cc2ccccc2)CCOCC1	3	-11%	0%	2%	10	40µM*
CC(C)N=C(NS(=O)(=O)c1ccccc1)C(Cl)(Cl)Cl	19*	8%	-6%	-3%	38*	-22%
Cc1nnc(NCCc2ccccc2)[nH]c1=O	-1	2%	-1%	1%	-3	8%
Cc1cc(C(=O)NCc2csc(-c3ccccc3)n2)no1	51*	.	-7%	-4%	95*	-13%
Cc1cccc2c1-c1sc(C(=O)Nc3nccs3)cc1CO2	66*	3%	0%	-2%	118*	-1%
CCCNC(=O)COc1ccccc1[N+](=O)[O-]	21	2%	-4%	3%	39	-4%
Cc1cccc(OCC(=O)OCC(=O)N2CCCc3ccccc32)c1C	.	.	.	-8%	.	7%
Cc1sc(NC(=O)CSc2nc(N)cc(N)n2)c(C#N)c1C	-1	0%	3%	-2%	-5	-11%
COc1cc(/C=N/NC(=S)NCCN2CCOCC2)cc(OC)c1O	19*	?	-1%	-5%	77*	2%
Cc1cc2[nH]c3c(=O)n(Cc4ccccc4F)ncc3c2s1	-1	.	.	.	2	.
OC[C@@H]1CN(Cc2ccncc2)C[C@H](n2cnc3c(N4CCCC4)ncnc32)O1	.	.	.	-3%	.	.
COC(=O)C(Cc1c[nH]c2ccccc12)NC(=O)COc1ccc(Cl)cc1Cl (configuration not stated)	29*	.	.	7%	37	11%
CCN(CC)CCCC(C)n1c(-c2ccccc2)nc2c(NCCOC)nc(C)nc21 (configuration not stated)	.	0%	.	.	.	.
O=c1cc(-c2ccccc2)[nH]c2nc3ccccc3n12	40*	-7%	?	-9%	64*	5%
Nn1c(Cc2ccccc2)nc2ccccc2c1=O	.	.	.	2%	.	.
CCC12CN3CC(CC)(CN(C1)C3c1cc(Br)ccc1OC)C2=O (configuration not stated)	.	.	.	-1%	.	3%
SMILES	CHX counter	Giardia FBPA inh	LmPK inhibitor	Tb PYK inh	Shiga inhibitor	Sm TGR block
Cc1cc2c(cc(C(=O)OCC(=O)NCc3ccco3)n2C)s1	15*	0%	4%	2%	44	-15%
COC(=O)CSc1nc2ccc(C)cc2cc1C#N	36*	-4%	14%	2%	149*	1%
Cc1ccccc1CN1CCC(n2nccc2NC(=O)c2ccc3c(c2)OCO3)CC1	21	.	-7%	-7%	34*	0%
COC(=O)Cc1c(OC)ccn(CCc2c[nH]c3ccccc23)c1=O	34*	-7%	0%	-2%	103*	-2%
CCNC(=O)c1ccccc1-c1nc(-c2ccccc2OC)no1	-2	0%	0%	-2%	39	1%
CCCCNC(=O)COC(=O)c1c2c(nc3ccccc13)/C(=C/c1cccs1)CC2	52*	-4%	-1%	-3%	104*	-13%
CN(Cc1nc(-c2cccs2)no1)CC1COCCO1 (configuration not stated)	33*	5%	7%	0%	61*	-5%
Cc1ccc(-n2c(-c3ccccc3)n[nH]c2=S)cc1	-2	-1%	?	?	-11	-26%
